In PubChem BioAssay (Tox21):
Unmarked numbers belong to inactive results. Inconclusive results are not listed. Where a call stands in place of a potency, no number is given. Activity calls are given as the source filed them. Unless noted, the call rests on the fitted dose curve; in most records, active means well fitted curve in the direction sought with a large enough effect in the repeat runs; inconclusive means weak or mixed curves; inactive means no such curve, though single readings can be large; an effect the other way counts as inactive or inconclusive.

Experiments:
[1] = biological target: Thyrotropin-releasing hormone receptor (Homo sapiens) (UniProt P34981); assay: qHTS assay to identify small molecule agonists of the thyrotropin-releasing hormone receptor (TRHR) signaling pathway (AID 1346891; calls by dose curve;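 further: HEK293 cells expressing TRHR with calcium dye readout; series mostly up to about 58 µM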)
Outline: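 HEK293/TRHR cells, 1500 per well, 18 h 37 °C; Ca dye 2 h 37 °C; pin-tool compound addition (agonist mode); kinetic fluorescence 3 min, 1 s reads; 15 concentrations, triplicate.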

[2] = Human pregnane X receptor (PXR) small molecule agonists, qHTS cell viability counter screen (AID 1346977); further: nearly all actives have a fitted effect of over 50% in size; further: potency means the concentration at half of the fitted maximal effect
Outline: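 Fluorescence read-out (CellTiter-Fluor) of viability in PXR-Luc HepG2 cells, multiplexed with the luciferase agonist read. Compounds in DMSO added after 5hr plating; 24hr total exposure at 37C, 5% CO2.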

[3] = Caspase-3/7 induction in HepG2 cells by small molecules, qHTS assay (AID 1346978); further: nearly all actives have a fitted effect of over 15% in size; further: potency means the concentration at half of the fitted maximal effect
Outline: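 Wild-type HepG2 cells (2,000/well) were settled 5 h at 37 C, 5% CO2, then exposed to compounds in DMSO for 17 h. Caspase-3/7 activity was read by luminescence 30 min after adding Caspase-Glo 3/7 reagent at room temperature.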

[4] = Caspase-3/7 induction in CHO-K1 cells by small molecules, qHTS cell viability counter screen (AID 1346979); further: nearly all actives have a fitted effect of over 35% in size; further: potency means the concentration at half of the fitted maximal effect
Outline: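 CHO-K1 wt, 1,500 cells/well; 5hr pre-incubation 37C/5% CO2; compound pin transfer (DMSO); 16hr exposure; CellTiter-Fluor added, 1hr, fluorescence read.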

[5] = Caspase-3/7 induction in CHO-K1 cells by small molecules, qHTS assay (AID 1346980); further: nearly all actives have a fitted effect of over 15% in size
Outline: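 Wild-type cells were seeded at 1,500 per well and settled 5 hr at 37 C, 5% CO2, then exposed to DMSO-dissolved compounds for 17 hr. Caspase-Glo 3/7 reagent was added, and luminescence was read after 30min at room temperature.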

[6] = Caspase-3/7 induction in HepG2 cells by small molecules, qHTS cell viability counter screen (AID 1346981); further: nearly all actives have a fitted effect of over 30% in size; further: potency means the concentration at half of the fitted maximal effect
Outline: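 Cell viability is measured as a cytotoxicity counter screen alongside the Caspase-Glo 3/7 readout in identical wells. Wild-type HepG2 cells are treated with test compounds for 16 hr at 37 C before CellTiter-Fluor addition and a 1-hr incubation.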

[7] = biological target: Nuclear receptor subfamily 1 group I member 2 (Homo sapiens) (UniProt O75469); assay: Human pregnane X receptor (PXR) small molecule agonists, qHTS assay (AID 1346982); further: nearly all actives have a fitted effect of over 35% in size; further: potency means the concentration at half of the fitted maximal effect
Outline: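 Cells: HepG2 stably carrying PXR-Luc. Medium held 5% charcoal-stripped FBS. Compounds in DMSO added after 5 hr plating, incubated 24 hr, then luminescence quantified with ONE-Glo.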

[8] = biological target: Nuclear receptor subfamily 1 group I member 2 (Rattus norvegicus) (UniProt Q9R1A7); assay: Rat pregnane X receptor (rPXR) activation by small molecules, qHTS assay (AID 1346983); details: rPXR luciferase reporter cells, One-Glo luminescence, 24 h; max activation: active compounds read high; further: nearly all actives have a fitted effect of over 20% in size
Outline: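 Cell-based rPXR luciferase reporter assay, 2,000 cells per well, rested 5hr at 37 C before compound addition in DMSO, then 24 hr at 37 C. One-Glo reagent was added and luminescence read after 30 min at room temperature.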

[9] = biological target: Nuclear receptor subfamily 1 group I member 2 (Homo sapiens) (UniProt O75469); assay: CYP3A4 induction through human pregnane X receptor (PXR) by small molecules, qHTS assay (AID 1346984); further: nearly all actives have a fitted effect of over 40% in size
Outline: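 Quantitative HTS in DPX-2 cells, i.e. HepG2 transfected with PXR response element and CYP3A4-promoter luciferase. Compounds in DMSO incubated 24hr at 37C; then P450-Glo CYP3A4 substrate, 3uM final, 3hr; One-Glo luminescence.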

[10] = biological target: Nuclear receptor subfamily 1 group I member 2 (Homo sapiens) (UniProt O75469); assay: Human pregnane X receptor (PXR) activation by small molecules, qHTS assay (AID 1346985); further: nearly all actives have a fitted effect of over 40% in size
Outline: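 DPX-2 cells (HepG2 co-transfected with a PXR response element and a CYP3A4-promoter luciferase construct) were seeded at 2,000 per well, rested 5 hr at 37C, then exposed to DMSO-dissolved compounds for 24 hr. Activation was read as luciferase luminescence.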

Chain of Nuclear receptor subfamily 1 group I member 2 (Homo sapiens) (O75469 whole entry, looked up): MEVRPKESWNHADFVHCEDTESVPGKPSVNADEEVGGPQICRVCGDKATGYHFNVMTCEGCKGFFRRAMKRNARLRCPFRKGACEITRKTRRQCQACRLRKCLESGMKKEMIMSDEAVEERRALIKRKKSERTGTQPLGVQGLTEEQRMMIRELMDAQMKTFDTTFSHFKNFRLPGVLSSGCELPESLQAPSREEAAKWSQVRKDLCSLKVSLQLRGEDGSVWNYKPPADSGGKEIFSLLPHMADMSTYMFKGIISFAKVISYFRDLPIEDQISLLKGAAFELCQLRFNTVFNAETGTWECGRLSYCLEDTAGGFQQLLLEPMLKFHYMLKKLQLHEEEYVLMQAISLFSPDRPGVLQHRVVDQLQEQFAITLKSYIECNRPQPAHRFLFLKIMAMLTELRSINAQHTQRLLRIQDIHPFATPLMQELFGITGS
Chain of Nuclear receptor subfamily 1 group I member 2 (Rattus norvegicus) (Q9R1A7 whole entry, looked up): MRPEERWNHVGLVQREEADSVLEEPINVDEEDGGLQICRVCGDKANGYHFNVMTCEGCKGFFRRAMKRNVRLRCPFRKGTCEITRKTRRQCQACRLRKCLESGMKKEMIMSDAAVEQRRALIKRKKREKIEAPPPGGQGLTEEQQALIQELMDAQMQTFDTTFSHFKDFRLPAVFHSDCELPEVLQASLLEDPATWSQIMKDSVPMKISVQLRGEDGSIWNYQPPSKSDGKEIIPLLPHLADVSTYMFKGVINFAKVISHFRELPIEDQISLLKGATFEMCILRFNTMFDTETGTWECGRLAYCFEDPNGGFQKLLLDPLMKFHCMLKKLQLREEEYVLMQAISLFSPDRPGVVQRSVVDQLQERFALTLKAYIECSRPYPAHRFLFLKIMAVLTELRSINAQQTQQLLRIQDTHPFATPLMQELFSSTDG
Chain of Thyrotropin-releasing hormone receptor (Homo sapiens) (P34981 whole entry, looked up): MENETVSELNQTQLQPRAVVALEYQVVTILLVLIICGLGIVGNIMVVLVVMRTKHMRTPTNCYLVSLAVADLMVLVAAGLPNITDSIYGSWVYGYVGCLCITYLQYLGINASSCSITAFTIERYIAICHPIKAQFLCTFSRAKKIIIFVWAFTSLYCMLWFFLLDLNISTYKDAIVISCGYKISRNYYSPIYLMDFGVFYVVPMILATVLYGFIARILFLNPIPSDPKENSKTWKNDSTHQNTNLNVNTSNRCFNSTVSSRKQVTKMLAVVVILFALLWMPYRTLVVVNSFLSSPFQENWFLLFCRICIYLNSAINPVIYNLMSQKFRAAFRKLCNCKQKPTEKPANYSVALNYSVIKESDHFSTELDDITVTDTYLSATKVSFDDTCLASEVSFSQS

SMILES | Potency [1] | Potency [2] | Potency [3] | Potency [4] | Potency [5] | Potency [6] | Potency [7] | max activation [8] | Potency [9] | Potency [10]
O=C(/C=C/c1ccc(O)c(O)c1)O[C@@H]1C[C@@](OC(=O)/C=C/c2ccc(O)c(O)c2)(C(=O)O)C[C@@H](O)[C@@H]1O | inactive | inactive | inactive | inactive | inactive | inactive | inactive | -5.53% | inactive | inactive
COc1cc(C(=O)NC2CCN(C)CC2)ccc1Nc1ncc2c(n1)N(C1CCCC1)CC(F)(F)C(=O)N2C | inactive | 8.88 µM (active) | 22.3 µM (active) | 0.499 µM (active) | – | 15.8 µM (active) | 19.9 µM (active) | – | – | –
CC1CC(C)C(=O)C1=O (configuration not stated) | inactive | inactive | inactive | – | inactive | inactive | inactive | – | – | –
CCCCCCCCCCC(=O)O | inactive | inactive | inactive | – | inactive | inactive | – | – | – | –
Nc1ncnc2c1ncn2[C@H]1CC[C@@H](CO)O1 | inactive | inactive | inactive | inactive | inactive | inactive | – | 1.66% | inactive | inactive
O=C(O)c1cccc(-c2noc(-c3ccccc3F)n2)c1 | inactive | inactive | inactive | inactive | inactive | inactive | 0.006 µM (active) | – | inactive | inactive
COC(=O)[C@H]1[C@H]2C[C@@H]3c4[nH]c5cc(OC)ccc5c4CCN3C[C@H]2C[C@@H](OC(=O)/C=C/c2ccc(O)c(OC)c2)[C@@H]1OC | inactive | 23.7 µM (active) | inactive | 26.6 µM (active) | inactive | – | 11.9 µM (active) | – | – | –
O=C(O)CCc1nc(-c2ccccc2)c(-c2ccccc2)o1 | inactive | inactive | inactive | inactive | inactive | – | – | -4.22% | inactive | inactive
NC1[C@H]2CN(c3nc4c(cc3F)c(=O)c(C(=O)O)cn4-c3ccc(F)cc3F)C[C@@H]12 (some centres not stated) | inactive | 29.8 µM (active) | inactive | 3.76 µM (active) | inactive | – | 26.6 µM (active) | – | – | –
Nc1cccc2c1CN(C1CCC(=O)NC1=O)C2=O (configuration not stated) | inactive | inactive | inactive | inactive | inactive | inactive | inactive | -1% | – | inactive
C=C(C)[C@@H]1CCC2=CCC[C@@H](C)[C@]2(C)C1 | inactive | inactive | inactive | inactive | inactive | inactive | 38.6 µM (active) | – | – | –
O=C1CCCCCCCCCCOCCCCO1 | inactive | inactive | inactive | inactive | – | inactive | inactive | – | – | –
C[C@@H](O)[C@H]1C(=O)N2C(C(=O)O)=C([C@H]3CCCO3)S[C@H]12 | inactive | inactive | inactive | inactive | inactive | inactive | inactive | -4.46% | inactive | inactive
